Screens as filed in PubChem BioAssay.
D1 antag: Antagonist of Human D 1 Dopamine Receptor: qHTS; 3.2% of 360,000 active; D(1A) dopamine receptor (Homo sapiens), P21728; AID 504652, 2011; activity change, negative = inhibition, % at 10 µM; HEK293 TREx D1 cells, calcium flux, dopamine EC80; active compounds read low; in the data active means activity change below about -30%; further: on the % scale 0 is the no-effect control and ±100 the full control effect
Target sequence (P21728 whole entry, looked up): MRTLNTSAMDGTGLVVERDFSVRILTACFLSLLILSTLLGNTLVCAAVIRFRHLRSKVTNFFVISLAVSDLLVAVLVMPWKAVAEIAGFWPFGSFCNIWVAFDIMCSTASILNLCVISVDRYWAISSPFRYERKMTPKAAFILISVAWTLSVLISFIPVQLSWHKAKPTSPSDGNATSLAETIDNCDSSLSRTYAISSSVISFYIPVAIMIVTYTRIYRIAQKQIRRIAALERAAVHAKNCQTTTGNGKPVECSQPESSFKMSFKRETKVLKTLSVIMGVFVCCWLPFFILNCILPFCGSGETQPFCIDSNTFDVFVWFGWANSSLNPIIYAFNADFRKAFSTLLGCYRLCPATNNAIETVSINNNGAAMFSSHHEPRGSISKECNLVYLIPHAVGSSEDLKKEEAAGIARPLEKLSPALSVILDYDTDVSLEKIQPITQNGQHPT
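Inducible Hek293 Trex D1 cells (tetracycline, overnight, 30 C). Calcium dye 30–90 min RT. Antagonist mode: EC80 dopamine added after 180 s compound read.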
D1 potentiator: Potentiators of Human D1 Dopamine Receptor: qHTS | HEK293 TREx D1 cells, calcium flux, dopamine EC20 potentiation | AID 504651, 2011 | D(1A) dopamine receptor (Homo sapiens), P21728 | 0.036% of 360,000 active | potentiation, % at 10 µM; in the data active means potentiation above about 30%; further: 0% is about no effect
D1 agonist: Allosteric Agonists of the Human D1 Dopamine Receptor: qHTS. HEK293 T-REx D1 cells, calcium flux, agonist mode. activation, % at 2 µM. 1% of 360,000 active. AID 504660, 2011; further: 0% is about no effect
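Tetracycline-induced HEK293 TREx D1 cells, force-coupled to calcium signalling, were dye-loaded with a no-wash calcium kit. Compound was pin-added after a 10 s baseline. Fluorescence was read kinetically at 1 cycle/s for 180 s, with calcium rises flagged as agonism.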
TRHR agonist: qHTS for Small Molecule Agonists and Allosteric Enhancers of Human TRH Receptor: Primary Screen for Agonists | Thyrotropin-releasing hormone receptor (Homo sapiens), P34981 | TRHR cells, calcium flux fluo-8, FDSS agonist mode | activation, % at 2 µM | 0.18% of 360,000 active; further: 0% is about no effect
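Read-out: compound-evoked intracellular calcium rise in TRHR cells, fluo-8 dye, kinetic FDSS fluorescence at 1 s/cycle following a 10-cycle baseline. Cells cultured overnight before dye loading (30 min–1.5 h, RT).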
TRHR PAM: qHTS for Small Molecule Agonists and Allosteric Enhancers of Human TRH Receptor: Primary Screen for Enhancers. TRHR cells, fluo-8 calcium fluorescence, EC20 TRH enhancement. enhancement, % at 2 µM. 0.66% of 360,000 active. AID 493056, 2011; in the data active means enhancement above about 30%; further: 0% is about no effect
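TRHR-expressing cells loaded with fluo-8 calcium dye were read kinetically (ex 480/em 530) during compound addition, then stimulated with an EC20 of TRH (10 nM final). Enhancement of the Gq-mediated intracellular calcium response was scored.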
An asterisk follows results filed as active; · = no result shown. Most compounds without a hit are left out; they make up all but 4.6% or so of the library. Unless noted, no stated cut-off is given here; in the data, active means activation above about 30%; inactive means the rest.

SMILES | D1 antag | D1 potentiator | D1 agonist | TRHR agonist | TRHR PAM
Cc1[nH]c2ccc(F)cc2c1CCNC(=O)c1cc2cc(Cl)ccc2oc1=O | -1.4 | -0.8 | -0.5 | 0.4 | 4.5
Cc1nc2cc(-c3cccc(F)c3)nn2c(C)c1CCC(=O)N1CCN(c2ccc(F)cc2)CC1 | 9.4 | -3.5 | -1.1 | -0.2 | 4.3
CC(=O)c1cccc(-n2c(=O)c3c4c(sc3n(CC(=O)c3ccc(Cl)cc3)c2=O)CN(C(C)=O)CC4)c1 | 15.2 | -0.4 | -0.8 | 0.2 | 1.9
CC(C)c1ccc(OCC(=O)Nc2ccncc2)cc1 | -33.7* | 0.4 | 18.4 | -2.2 | -6.0
O=C(Nc1ccc(S(=O)(=O)N2CCOCC2)cc1)C1CCCCC1 | -2.1 | 43.0* | 5.7 | -0.1 | 2.6
Cc1csc2nc(COC(=O)c3cccc(NC(=O)COc4ccc(Cl)cc4)c3)cc(=O)n12 | -11.2 | -0.3 | 4.7 | 0.9 | -9.9
COc1ccccc1N1CCN(CC(=O)c2ccc3ccn(C(C)=O)c3c2)CC1 | -76.0* | · | 0.9 | -0.7 | 17.2
Cc1nc(CNS(=O)(=O)c2ccc3c(c2)CCCC3)cs1 | -46.5* | -10.8 | 9.9 | -0.9 | 9.2
COc1ccccc1Cn1c(=S)[nH]c2cc(C(=O)NCc3cccnc3)ccc2c1=O | -30.7* | -3.4 | 5.2 | 0.2 | -5.2
OCC1(Cc2ccccc2F)CCCN(Cc2c(F)ccc(F)c2F)C1 (centres undefined) | -18.8 | -9.8 | 0.5 | 0.1 | 30.5*
Cc1ccc(CNc2c(C=O)c(=O)[nH]c3ccccc23)cc1 | -50.7* | -2.0 | 5.7 | -0.3 | 10.5
CC1CCN(c2oc(-c3ccc(COc4ccccc4)o3)nc2C#N)CC1 | 7.5 | -1.4 | 1.3 | 0.4 | -2.3
COc1cc(NS(=O)(=O)c2ccc(NC(=S)NC(=O)C3CCCC3)cc2)nc(OC)n1 | -34.9* | -11.9 | 1.4 | -0.3 | -6.4
O=C(Nc1cccc(NC(=O)c2ccc(Cl)cc2)n1)c1ccc(Cl)cc1 | -32.9* | -4.5 | 6.0 | 0.7 | 0.6
Cc1ccccc1C(=O)Nc1ccc(C(=O)OCc2cc(=O)n3c4c(sc3n2)CCCC4)cc1 | 6.3 | -1.1 | 0.5 | 0.6 | -1.6
COc1ccc2c(c1)c1c(c(=O)n(-c3cccc(C)c3)c(=O)n1CC(=O)NCCC1=CCCCC1)n2C | 3.1 | -0.8 | 1.7 | -0.1 | -3.8
CCCN1C(=O)S/C(=C/c2ccc(N3CCOCC3)o2)C1=O | -21.4 | 10.8 | 103.2* | -0.8 | 5.4
Cc1ccccc1C(=O)Nc1ccc(C(=O)N/N=C/c2ccc(O)cc2)cc1 | 0.0 | -9.1 | -0.5 | 0.0 | 6.9
O=C(CN1C(=O)CSc2ccc(C(F)(F)F)cc21)Nc1ccccc1 | -5.1 | -2.8 | 30.1* | 3.0 | -3.1
COc1ccc(C)cc1Nc1n[n+](-c2ccccc2)c(-c2ccc(OC)c(OC)c2OC)s1 | -37.4* | -18.2 | 1.1 | -0.7 | -5.8
CCC1CCCCN1C(=O)c1cc2c(=O)n3cccc(C)c3nc2s1 (centres undefined) | 4.7 | 5.0 | 0.3 | 0.0 | 39.0*
CCCCC1OC2(C)OC(=N)C1(C#N)C(C#N)(C#N)C2c1ccccc1 (centres undefined) | 9.5 | 1.9 | 2.2 | 0.7 | 6.6
CCN(CC)CCOC(=O)c1ccc(NC(=O)CCn2c(=O)oc3ccccc32)cc1 | 5.7 | 1.2 | -1.4 | 0.1 | 7.8
O=C(NCc1ccccc1)c1ccc2c(c1)nc1n2CCOC1 | -1.6 | 1.6 | 0.4 | 0.4 | -2.5
Cc1cccc(Cn2c(SCc3ccc(C(=O)NCc4ccccc4F)cc3)nc3ccncc32)c1 | 10.5 | -5.0 | 7.8 | 1.1 | 0.9
SMILES | D1 antag | D1 potentiator | D1 agonist | TRHR agonist | TRHR PAM
O=C1CCCC2=C1C(c1ccc(O)c(Br)c1)C1=C(CCCC1=O)N2c1ccccc1 | -36.5* | 0.6 | 9.5 | 0.2 | -5.4
O=[N+]([O-])c1ccc(NC(=S)NCc2ccncc2)cc1 | -41.3* | -14.6 | 32.0* | 0.7 | -0.9
CCCCOc1ccc(Cn2c(=O)sc3ccccc32)cc1OC | -9.4 | -5.0 | 9.6 | 0.6 | -11.7
Cc1ccc(/C=C2\Oc3cc(OC(=O)N4CCOCC4)ccc3C2=O)cc1 | -24.6 | -6.2 | 0.3 | 0.5 | -6.8
CCOc1cccc(CN2CCCC(N3CCN(c4cccc(Cl)c4)CC3)C2)c1O (centres undefined) | 1.1 | 0.2 | 2.8 | -0.8 | -2.0
CCCCNC(=S)NC(=O)c1ccc([N+](=O)[O-])cc1 | -46.1* | -6.5 | 3.3 | 0.0 | 1.7
O=C(Nc1ccc(S(=O)(=O)N2CCCC2)cc1)C1CCCCC1 | 14.9 | -2.5 | -2.2 | 0.3 | -6.4
O=C(Nc1ccc(Cl)cc1)NC1CCCCC1Cc1ccco1 (centres undefined) | -34.4* | -9.3 | 4.8 | 0.5 | -5.8
COc1ccc(NC(=O)N(CCC(C)C)C(C)c2cccs2)c(OC)c1 (centres undefined) | -0.4 | 1.4 | -2.2 | -0.7 | -0.6
Cc1cccc(-n2nc(C)c(C(=O)Nc3cc(C)ccc3C)c2-n2cccc2)c1 | 21.9 | 6.3 | 3.3 | 0.4 | 1.5
Cc1ccc(N2C(=O)[C@@H]3CSC(c4ccc(Cl)cc4)N3C2=O)cc1 (some centres undefined) | -0.6 | 0.6 | 3.0 | -0.3 | 11.7
COc1ccc(C(=O)N2CCC(C(=O)Nc3ccc(Cl)cc3)CC2)cc1 | -41.7* | -3.2 | 16.2 | -1.0 | 7.6
COc1cc(/C=C2\SC(=S)N(CCC(=O)Nc3ccccc3)C2=O)cc(OC)c1OC | 5.9 | 0.3 | 45.5* | 13.7 | 1.5
COc1ccccc1CNC(=O)c1c2c(nc3ccccc13)C(=O)N(C1CCCCC1)C2 | 20.4 | -1.2 | 4.0 | 0.8 | 1.4
COc1ccc(/C=C/C(=O)Nc2ccc3nc4c(c(Nc5ccc(OC)c(OC)c5)c3c2)CCCC4)cc1 | -5.8 | 1.9 | -0.2 | -0.5 | 5.6
Cc1ccc(-c2noc(CCCC(=O)Nc3cccnc3)n2)cc1 | -33.6* | -2.7 | 19.8 | -0.6 | -12.2
Cc1cc2c(s1)c1cnn(Cc3ccccc3Cl)c(=O)c1n2C | 13.8 | -2.5 | 1.0 | 1.4 | -1.7
Cc1cccc(N(CC(=O)NC2CCCC2)C(=O)CCC(=O)Nc2nc(C)cs2)c1 | 24.8 | -2.1 | 6.7 | 1.5 | 3.3
O=C(Nc1cc(Cl)ccc1O)c1snnc1-c1ccccc1 | -38.7* | -2.9 | 19.4 | 3.5 | -8.5
O=C(O)CCCN1C(=O)/C(=C\c2ccc(-c3nc4ccccc4s3)o2)SC1=S | 80.1 | 5.9 | 34.7* | 6.7 | -5.4
CCNC(=S)Nc1ccc(Cl)c([N+](=O)[O-])c1 | -39.4* | -6.8 | 20.0 | 1.4 | 1.4
COc1ccccc1CNN | 12.0 | 0.5 | 1.5 | 0.0 | 33.1*
